Source: PubChem BioAssay (NCI)
Where “and” joins values, the source holds several entries; their conditions need not be identical. Equal values may be shown once. This is part of a sample that, as a whole, favours compounds with a hit. Of some 79,000 tested, about 15% had one in any assay. Values without a mark were called inactive. Calls of active or inactive are those of the source. Cut-off read from the data, not from the text of the source: active = growth inhibition above about 70%; inactive = the rest.

How the values were obtained:
[1] = NCI Yeast Anticancer Drug Screen. Data for the rad50 strain (AID 155);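 note: 0% = growth of vehicle-only cultures of the same strain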; conditions: S. cerevisiae rad50 strain growth inhibition, hits give high values; at 50.0 µM unless noted
Method in brief: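 Compounds were tested on a yeast strain with an engineered DNA damage repair alteration; the reported value is growth inhibition normalised to vehicle treatment.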

[2] = NCI Yeast Anticancer Drug Screen. Data for the mec2-1 strain (AID 157); conditions: S. cerevisiae mec2-1 strain, hits give high values; at 50.0 µM unless noted
Method in brief: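 mec2-1 yeast strain, carrying an alteration in DNA damage repair or cell cycle control, was exposed to compounds; growth inhibition was measured relative to vehicle-treated controls.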

[3] = NCI Yeast Anticancer Drug Screen. Data for the sgs1 mgt1 strain (AID 161);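 note: 0% = growth of cultures given vehicle only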; conditions: S. cerevisiae sgs1 mgt1 strain, hits give high values; at 50.0 µM unless noted
Method in brief: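 Percent growth inhibition was derived by comparing compound-exposed mutant yeast with vehicle-exposed cultures. The strain carries alterations in DNA damage repair.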

[4] = NCI Yeast Anticancer Drug Screen. Data for the cln2 rad14 strain (AID 165);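 note: 0% = growth equal to vehicle treated cultures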; conditions: S. cerevisiae cln2 rad14 strain, hits give high values; at 50.0 µM unless noted
Method in brief: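 Yeast carrying cln2 and rad14 alterations (cell cycle control and DNA damage repair) were exposed to compounds. Growth inhibition was measured against vehicle-treated controls.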

[5] = NCI Yeast Anticancer Drug Screen. Data for the bub3 strain (AID 167); conditions: S. cerevisiae bub3 mutant strain, hits give high values; at 50.0 µM unless noted
Method in brief: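 Growth of a checkpoint-deficient yeast mutant is measured after compound exposure. Values represent inhibition relative to vehicle.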

[6] = NCI Yeast Anticancer Drug Screen. Data for the mlh1 rad18 strain (AID 175); conditions: S. cerevisiae mlh1 rad18 strain growth inhibition, hits give high values; at 50.0 µM unless noted
Method in brief: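 Growth inhibition of the yeast strain was measured after compound exposure and expressed relative to vehicle-treated controls. The strain carries defined defects in DNA damage repair.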

SMILES	growth inhibition [1]	growth inhibition [2]	growth inhibition [3]	growth inhibition [4]	growth inhibition [5]	growth inhibition [6]
CC1=NC(=Cc2cc(Br)cc(Br)c2)C(=O)N1n1c(-c2ccccc2)nc2ccccc2c1=O	-13.2%	-15.8%	-1.65%	0.95%	-24.7%	2.7%
COc1cccc2c1C(=O)c1c(O)c(CCl)cc(OC)c1C2=O	16.9%	-4.6%	20.9%	-33%	5.6%	14.9%
CCOC(=O)C1Oc2ccc([N+](=O)[O-])cc2C1(C)O (stereo not given)	-1.15%	0.75%	-6.85%	22.6%	1.85%	-4.45%
CS(=O)(=O)OCC(Br)C(Br)COS(C)(=O)=O (stereo not given)	2.8%	5.2%	7.7%	26.4%	-5.3%	10.2%
CC(C)(C)C1C=C(Sc2ccccc2)C(=O)O1 (stereo not given)	28.8%	7.3%	6.25%	1.8%	61.2%	30.1%
CC1=CP(=O)(c2ccccc2)CC1 (stereo not given) (tested in a mixture with another compound)	-12.2%	-9.2%	6.2%	-9.85%	-10.4%	1.2%
ClCCCSSCCCCl	24.1%	21.2%	20.4%	-7.95%	14.4%	3.85%
CCCCCCC(=O)C/C(=N/NC(N)=S)C(=O)NC1C2CC3CC(C2)CC1C3 (stereo not given)	-14.8%	-19.2%	-48.7%	29.4%	-2.3%	-34.5%
CC1(c2nc3ccccc3[nH]2)CCC(C(N)=O)C(C)(C)O1 (stereo not given)	1.5%	-13.2%	-19.8%	-2.55%	-16.9%	-10.6%
O=C(OC1CCCCCCC1OC(=O)c1ccc([N+](=O)[O-])cc1)c1ccc([N+](=O)[O-])cc1 (stereo not given)	7.05%	1.85%	6.4%	11.8%	-4.8%	1.7%
COc1ccc(C2(O)OCC(COc3cc(C)c(Cl)c(C)c3)O2)cc1OC (stereo not given)	-10%	1.35%	8.85%	18.5%	-6.05%	3.45%
ClC1=C(Cl)C(Cl)(Cl)c2c3c(c4c(c21)C(Cl)(Cl)C(Cl)=C4Cl)C(Cl)(Cl)C(Cl)=C3Cl	-0.6%	17.1%	5.15%	-53.8%	9.1%	7.45%
Cc1ccc(S(=O)(=O)N/N=C(\c2nc3ccc(Cl)cc3[nH]c2=O)C(O)c2cccc([N+](=O)[O-])c2)cc1 (stereo not given)	-1.5%	-24%	-9.35%	11.7%	-22.6%	-0.5%
c1ccc2c(c1)ncn2Sn1cnc2ccccc21	1.8% and 2.7%	16.9% and -0.1%	3.8% and -3.35%	-12.4% and 15.5%	2.95% and 11.1%	6.9% and 20.9%
CCCCCCCCCCCCCCCCCCCCCCCCCCBr	0.85%	0.8%	9.7%	-9.95%	10.4%	11.7%
Cc1cc(C)nc(NS(=O)(=O)c2ccc(NC(=O)NC(F)(F)F)cc2)n1	-41%	-30.2%	-63%	15.8%	26.9%	-23.9%
O=C(/C=C/c1ccccc1)CSc1ncn[nH]1	10.1%	5.4%	8.7%	4.75%	19.4%	-7.4%
CC(=O)c1sc2[n+](c1C)C(=O)/C(=C\c1ccccc1Cl)S2	15.7%	-17.6%	-1%	10.2%	-7.75%	-3%
Cc1nc(Nc2cccc(Cl)c2)c2cnn(-c3ccc(Cl)cc3)c2n1	-2.5%	-0.25%	1.1%	-41.4%	-0.45%	-4.35%
CC(Nc1ncc2c(n1)-c1ccccc1OC2)C(=O)O (stereo not given)	-2.45%	2.1%	-11.4%	-7.8%	-31.4%	16.3%

SMILES	growth inhibition [1]	growth inhibition [2]	growth inhibition [3]	growth inhibition [4]	growth inhibition [5]	growth inhibition [6]
CC(C)(C)OC(=O)C(=[N+]=[N-])C(=O)OC(C)(C)C	8.75%	1.5%	2.3%	-28.5%	-7.15%	17.7%
CCCCCCCCCC(=O)N=C(C(N)=O)C(N)=O	-13.2%	18.3%	38.5%	3.75%	1.7%	21.8%
O=C(Nc1cc(Cl)c(Cl)cc1Cl)C(=O)C(C(=O)c1ccccc1)C1OC(=O)c2ccccc21 (stereo not given)	-18.6%	-34.8%	-25.1%	-0.5%	-10.2%	-10.3%
COC1(OC)CC2C(=O)N(Cc3ccccc3)C1CC2S(=O)(=O)c1ccccc1 (stereo not given)	6.7%	-2.1%	-16.1%	22.8%	-2.3%	11.4%
Cc1ccc(C(=O)OCC(C)C)s1	-6.6%	1.35%	-25.8%	-40.8%	-6.55%	13.4%
CCCCCCCCCCCCNCCC(=O)O	25%	-19%	42.1%	14.6%	50.5%	36.5%
N#CSc1ccc(NN)cc1	11.2%	-2.05%	30.4%	-4.65%	33.7%	1.55%
CC1C(c2ccccc2)OCCN1C(N)=S (stereo not given)	21.9%	1%	52.4%	17.9%	24.1%	23.3%
CC(CO)Cc1ccccc1 (stereo not given)	-1.85%	-12.8%	-11.2%	7.45%	-3.7%	-9.7%
NC(=O)C(NCc1ccccc1)c1ccccc1 (stereo not given)	-2.65%	4.4%	1.6%	12.5%	2.6%	2.6%
S=C(NCc1cccc(Cl)c1)Nc1ccccc1	-4.65%	27.9%	14.2%	-24.9%	29.6%	24.4%
CN(C)C(=S)S(=O)(=O)c1ccccc1	51.5%	75.8% (active)	81.2% (active)	25.2%	85.6% (active)	91.2% (active)
C/C=C(\C)c1cc(=O)c2c(C)cc3c(c2o1)C(OC)(OC(C)=O)c1c(O)c(C2CC(C)(N(C)C)C(OC(C)=O)C(C)O2)cc(C2CC(N(C)C)C(OC(C)=O)C(C)O2)c1C3=O (stereo not given)	-23.9%	-28.3%	-30.8%	0.5%	-21.6%	-4.8%
CCOC(=O)CC1(N)CC2c3ccccc3OC(=O)C2C(=O)N1 (stereo not given)	10.6%	15.1%	6.15%	0.45%	-2.8%	-33.6%
O=C1NC(=O)C2(CCCC2)N1	-9.4%	8.05%	2.8%	-74%	7.45%	-37.9%
CSc1ccc2c(c1)N(CCCN(C)C)c1ccccc1S2	-15%	-4.15%	-1.05%	-13.8%	44.5%	33.5%
CCOc1ccc(C(C)c2cc3c(cc2OCC(=O)O)OCO3)cc1 (stereo not given)	0.65%	-6.4%	-8.45%	25.1%	-6.9%	-11.6%
CCOc1cc(/C=N/NC(=O)c2ccccc2NC(=O)c2ccccc2Cl)ccc1O	11.3%	-1.9%	-7.05%	-1.8%	3.05%	-9.3%
O=C(CSc1nnc(-c2ccc(N=Cc3ccc(Cl)cc3)cc2)o1)Nc1cccc([N+](=O)[O-])c1	-1.95%	-11.1%	3.85%	18.1%	-40%	2.45%
CCOC(=O)CON=c1c2ccccc2ccc2ccccc12	4.05%	-5.85%	-22.5%	3.4%	-10.2%	-2.45%
